TROY signal inh: blocks TROY-dependent signaling in reporter cells; Q293 LMP1-TROYcd NF-kB luciferase reporter, 4 h; inhibition, % at 10 µM; hit rate 0.98% among 360,000; AID 1347056;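 active = compounds whose plate-normalised and pattern-corrected inhibition of the luciferase reporter signal at the single screening dose is 50% or more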
HSF1 activator: increases HSF-1 driven luciferase reporter signal; NIH3T3-HGL HSF-1 luciferase reporter, MG132, 8 h; 100% = twice DMSO control signal; activation, % at 9 µM; hit rate 1.7% among 300,000;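 active = mean replicate activation of at least 50% with a set share of replicates each reaching 50%; inconclusive = only one of those two conditions met; inactive = mean below 50% and too few replicates reaching it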
TWEAK Fn14 block: blocks TWEAK-Fn14 interaction in a reporter cell assay; TWEAK-stimulated Fn14 reporter cells, luciferase luminescence, 8 h; inhibition, % at 10 µM; hit rate 2% among 360,000; AID 1159606; in the data active = inhibition above about 50%
LGR2 antag: Drosophila LGR2 receptor signaling inhibition | HEK293 LGR2, CRE-luciferase, bursicon-stimulated, 4 h | inhibition, % at 9.99 µM | hit rate 0.35% among 380,000 | AID 720647;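 active = drop in luminescence signal, shown as inhibition above about 50% in the replicate tests, limit read from the data, passing the limit was not always enough; inconclusive = probably only some replicates passing the limit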;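 also: agonist challenge used bursicon conditioned medium at about half maximal strength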
HSF1 inhib: HSF1 inhibition; hit rate 0.77% among 300,000; activity change, negative = inhibition, % at 7.5 µM (by protocol); NIH3T3-HGL HSE-luciferase, MG132-induced, luminescence 8 h; active compounds read low; AID 2098;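 active = more than half of replicate wells show activity change below -50%, luminescence cut by over half; inconclusive = some wells, but at most half, below -50%; inactive = no replicate well below -50%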;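 also: luciferase reports HSF-1 transcriptional activity via heat shock element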
EBV LMP1 NFkB: reduces LMP1-driven NF-kappaB luciferase signal. LMP1-induced NF-kappaB luciferase reporter cells, luminescence. inhibition, % at 12.5 µM. hit rate 0.69% among 350,000. AID 504558; in the data active = inhibition above about 41%; inconclusive = no clear call, values can overlap the other calls
Of the large screens only hits and unclear results are named; the others gave an inactive call. Hits are enriched below; roughly 3.6% of the tested compounds scored in any of these assays.

Cc1noc(C)c1NC(=O)N(C)C[C@@H]1Oc2ccc(NC(=O)Cn3cnnn3)cc2C(=O)N([C@@H](C)CO)C[C@H]1C	none (no result: TROY signal inh, HSF1 activator, TWEAK Fn14 block, HSF1 inhib, EBV LMP1 NFkB)
O=C(Nc1cc(S(=O)(=O)N2CCOCC2)ccc1O)c1ccc(NS(=O)(=O)c2ccc(Cl)s2)cc1	none
COC(=O)c1cccc(NC(=O)/C=C/c2ccc([N+](=O)[O-])cc2)c1	none
COc1ccccc1N1C(C)=CC(=C(C#N)c2nc3ccccc3s2)C=C1C	TROY signal inh 72, TWEAK Fn14 block 83 (no result: LGR2 antag)
O=C(NCCc1ccccc1)c1ccc([N+](=O)[O-])cc1	TWEAK Fn14 block 57.9 (no result: LGR2 antag)
CC(=O)N1CCc2cc(S(=O)(=O)C(C)CC(=O)NCc3ccco3)ccc21 (stereo unspecified)	LGR2 antag 56 (no result: HSF1 activator, HSF1 inhib)
COc1ccc2[nH]c(C)c(CCN3C(=O)OC(C)(C)C3(C)O)c2c1 (stereo unspecified)	EBV LMP1 NFkB 90
O=C(C[C@@H]1CC[C@@H]2[C@H](COC[C@@H](O)CN2C(=O)c2ccc3c(c2)OCO3)O1)NC1CCCC1	none (no result: TROY signal inh, HSF1 activator, TWEAK Fn14 block, HSF1 inhib, EBV LMP1 NFkB)
O=C(/C=C/c1ccc(OCCCF)cc1)Nc1ccnc(-c2cccnc2)n1	TROY signal inh 52 (no result: LGR2 antag)
CCn1nnnc1SCC(=O)N1c2ccccc2Sc2ccccc21	TWEAK Fn14 block 63 (no result: LGR2 antag)
CCCC#Cc1ccc2c(c1)O[C@@H](CN(C)Cc1ccccc1)[C@H](C)CN([C@@H](C)CO)S2(=O)=O	none (no result: TROY signal inh, HSF1 activator, TWEAK Fn14 block, HSF1 inhib, EBV LMP1 NFkB)
COCCn1c(N)c(N(Cc2ccccc2)C(=O)Cc2c(Cl)cccc2Cl)c(=O)[nH]c1=O	none
Fc1ccc(CSc2nc3ccccc3[nH]2)cc1	HSF1 activator 61 (no result: LGR2 antag)
O=C(CCNc1cccc(F)c1)c1cc2ccccc2o1	EBV LMP1 NFkB 46
O=S(=O)(Nc1cc2nc3ccccc3nc2n1Cc1ccccc1)c1ccc(Cl)cc1	HSF1 activator 114, TWEAK Fn14 block 96 (no result: LGR2 antag)
CCOCCCNC(=O)c1ccc(Cn2c(=S)[nH]c3c([nH]c4ccc(OC)cc43)c2=O)cc1	none
COc1ccc(C(c2sc3nc(C)nn3c2O)N2CCC(C(N)=O)CC2)cc1OC (stereo unspecified)	EBV LMP1 NFkB 72
CN=CC1=C(O)c2ccccc2C1=O	none (no result: LGR2 antag)
Cc1ccc(-c2nn[nH]n2)o1	HSF1 inhib -58 (no result: LGR2 antag)
COc1ccc2nc(NC(=O)c3ccc(NC(=O)C4CCCO4)cc3)sc2c1 (stereo unspecified)	none
O=C(Nc1cccn(Cc2c(Cl)cccc2Cl)c1=O)c1ccccc1Cl	HSF1 activator 89.0
CCCCCSc1nc(C)c(CC(=O)O)c(=O)[nH]1	HSF1 inhib -92 (no result: LGR2 antag)
Cc1csc(NC(=O)Cc2c[nH]c3ccccc23)n1	HSF1 activator 63.2 (no result: LGR2 antag)
CO[C@H]1CN(C)C(=O)c2ccc(NC(=O)c3cnccn3)cc2OC[C@H](C)N(CCc2ccccc2)C[C@H]1C	none (no result: TROY signal inh, HSF1 activator, TWEAK Fn14 block, HSF1 inhib, EBV LMP1 NFkB)
O=C(COC(=O)c1cncc(Br)c1)NCc1ccccc1	HSF1 activator 53
COc1cc(SC)ccc1C(=O)Nc1ccc(C)cc1	HSF1 activator 55 (no result: LGR2 antag)
C[C@@H]1CCCCO[C@H](CN(C)C(=O)Nc2ccccc2)[C@H](C)CN([C@@H](C)CO)C(=O)c2cc(NC(=O)Nc3ccc(F)cc3)ccc2O1	none (no result: TROY signal inh, HSF1 activator, TWEAK Fn14 block, HSF1 inhib, EBV LMP1 NFkB)
CO[C@@H]1CN(C)C(=O)c2cc(NC(C)=O)ccc2OC[C@H](C)N(Cc2cccc(F)c2)C[C@H]1C	none (no result: TROY signal inh, HSF1 activator, TWEAK Fn14 block, HSF1 inhib, EBV LMP1 NFkB)
COc1cc(SC)ccc1C(=O)Nc1ccc(Br)cn1	TROY signal inh 84, TWEAK Fn14 block 97, EBV LMP1 NFkB 51 (no result: LGR2 antag)
CCC(Sc1nc2n[nH]c(C)c2c(=N)n1-c1ccc(C)c(Cl)c1)C(=O)N1CCOCC1 (stereo unspecified)	HSF1 activator 56 (no result: LGR2 antag)
C[C@@H]1CCCCO[C@H](CN(C)Cc2ccc(C(=O)O)cc2)[C@@H](C)CN([C@@H](C)CO)C(=O)c2cc(NS(=O)(=O)c3cccs3)ccc2O1	none (no result: TROY signal inh, HSF1 activator, TWEAK Fn14 block, HSF1 inhib, EBV LMP1 NFkB)
C=CCC[C@@H](Cc1ccc(F)cc1)C(=O)OC[C@H](Cc1c[nH]c2ccccc12)NC(=O)[C@H](CC=C)CC(=O)N(CCO)Cc1ccccc1	TWEAK Fn14 block 59.7 (no result: HSF1 activator, HSF1 inhib)
COc1ccccc1C1(O)CCN(CC(=O)Nc2nc(-c3ccccc3)cs2)CC1	TWEAK Fn14 block 55
O=C(O)/C=C/c1cnc2ccccc2n1	TROY signal inh 63.7
CC(C)Nc1ncnc2c1ncn2[C@H]1CN(Cc2ccc(-c3ccccc3)cc2)C[C@@H](CO)O1	none (no result: HSF1 activator, HSF1 inhib, EBV LMP1 NFkB)
COc1ccccc1-c1cn(CC[C@H]2CC[C@H](NS(=O)(=O)c3ccccc3C)[C@@H](CO)O2)nn1	none (no result: TROY signal inh, HSF1 activator, TWEAK Fn14 block, HSF1 inhib, EBV LMP1 NFkB)
Cc1cccc(N2CCN(C(=O)c3cc(S(=O)(=O)N4CCCC4)cn3C)CC2)c1C	none
Cc1ccc(S(=O)(=O)N(C)C[C@@H]2Oc3c(NS(=O)(=O)c4ccccc4)cccc3C(=O)N([C@@H](C)CO)C[C@@H]2C)cc1	none (no result: TROY signal inh, HSF1 activator, TWEAK Fn14 block, HSF1 inhib, EBV LMP1 NFkB)
Cc1ccc(SCCCn2cncn2)cc1	HSF1 inhib -71 (no result: LGR2 antag)
CCC(=O)N1[C@H](CN(C)C(C)=O)[C@@H](c2ccc(-c3ccccc3)cc2)[C@@H]1CO	none (no result: TROY signal inh, HSF1 activator, TWEAK Fn14 block, HSF1 inhib, EBV LMP1 NFkB)
Cc1ccc(-c2ccc([C@H]3[C@H](CO)N4C(=O)CN(C(=O)c5cccnc5)C[C@@H]34)cc2)cc1	none (no result: TROY signal inh, HSF1 activator, TWEAK Fn14 block, HSF1 inhib, EBV LMP1 NFkB)
N#Cc1cccc(C=C(C(=O)c2ccccc2)c2ccccc2)c1	TWEAK Fn14 block 64 (no result: HSF1 activator, HSF1 inhib, EBV LMP1 NFkB)
O=C(c1ccccn1)N(Cc1ccco1)C1(C(=O)NC2CCCC2)CCCCC1	HSF1 activator 61 (no result: LGR2 antag)
O=C(CCCC(=O)N1CCN(c2ccccc2F)CC1)N1CCN(c2ccccc2F)CC1	none (no result: LGR2 antag)
C[C@@H]1CN([C@@H](C)CO)C(=O)c2cc(NS(=O)(=O)c3ccc(Cl)cc3)ccc2O[C@@H](C)CCCCO[C@@H]1CN(C)C(=O)CCCN(C)C	none (no result: TROY signal inh, HSF1 activator, TWEAK Fn14 block, HSF1 inhib, EBV LMP1 NFkB)
O=C(NC1CCCCC1)N[C@H]1CC[C@H](CCNS(=O)(=O)c2ccc(F)cc2)O[C@@H]1CO	none (no result: TROY signal inh, HSF1 activator, TWEAK Fn14 block, HSF1 inhib, EBV LMP1 NFkB)
CC(C)(C)n1ncc2c(=O)n(CC(=O)OCc3ccccc3)cnc21	TROY signal inh 87, TWEAK Fn14 block 99, LGR2 antag 93, HSF1 inhib -73
Cc1ccc(NC(=S)NNc2ncc(C(F)(F)F)cc2Cl)cc1	none
COc1cccc(/C=N/Nc2ncnc(Cl)c2N)c1O	TROY signal inh 61, EBV LMP1 NFkB 65 (no result: LGR2 antag)
CCOC(=O)c1cnn(-c2ccccc2)c1NC(=O)CN1CCOCC1	EBV LMP1 NFkB 63.3
Cc1ccccc1-n1nc(C(=O)c2cccs2)cc(-c2nc3ccccc3[nH]2)c1=N	none (no result: LGR2 antag)
Cc1cc(C)n(Cc2ccc(NC(=O)c3ccc(COc4ccccc4Br)cc3)cc2)n1	TWEAK Fn14 block 60 (no result: LGR2 antag)
COc1cccc(OCc2ccc(C(=O)NCC3CCCO3)cc2)c1 (stereo unspecified)	TROY signal inh 52, TWEAK Fn14 block 63
COC(=O)C[C@H]1C[C@@H]2c3cc(NC(=O)NC4CCCC4)ccc3O[C@@H]2[C@H](CO)O1	none (no result: TROY signal inh, HSF1 activator, TWEAK Fn14 block, HSF1 inhib, EBV LMP1 NFkB)
COc1cc(SC)ccc1C(=O)Nc1ncc(Cl)cc1Cl	HSF1 activator 63
Cc1nn(-c2ccccc2)c(N2CCCC2)c1/C=N/NC(=S)Nc1ccccc1F	TROY signal inh 64

Bioassay records deposited in PubChem by several laboratories.
